# From the supplement of paper PMC12494721
# Counter-ions that a name gives are not always drawn.
# What was measured:
# Details in all cases: incubation time: 27 h, anaerobic, 37 °C;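 for the amine columns active = adjusted P below 0.05 in both replicates with a change the same way and a mean fold change under 0.8 or over 1.25; inactive = the rest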
# [1] = tested on: Clostridium sporogenes DSM 1664; assay: growth (OD595) fold change vs plate DMSO controls (fold change (ratio)); higher = more growth
# Summary of the method: (§1)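 The 96-well mGAM cultures had been kept anaerobic for 27 h at 37 °C before being shaken and read at 595 nm. Blank subtraction, compound background correction with 20 µM compound solutions in water, and a calibration factor of 5 turned the readings into OD. Growth is given as the fold change versus the median of plate DMSO controls. Fold changes above 1.5 were set to NA, and the values are means of 2 biological replicates.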
# [2] = tested on: Escherichia coli IAI1; assay: as above
# Summary of the method: as §1
# [3] = tested on: Klebsiella aerogenes DSM 30053; assay: as above
# Summary of the method: as §1
# [4] = tested on: Ruminococcus gnavus DSM 108212; assay: as above
# Summary of the method: as §1
# [5] = tested on: Klebsiella aerogenes DSM 30053; assay: fold change of Histamine concentration vs plate DMSO controls (fold change (ratio)); higher = more amine produced, active = hit call of the paper (significant change in both replicates, either direction)
# Summary of the method: (§2)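 Amine values are fold changes relative to DMSO-only wells on the same plate. They derive from 27 h, 37 °C anaerobic mGAM cultures of four gut bacterial strains in 80 µL wells, dosed at 20 µM final, or 50 µM final for sweeteners. Extraction of the whole culture, LC–triple-quadrupole MS in dynamic MRM mode, external calibration curves and within-batch drift correction were used, with 2 biological replicates averaged.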
# [6] = tested on: Clostridium sporogenes DSM 1664; assay: fold change of Tryptamine concentration vs plate DMSO controls (fold change (ratio)); higher = more amine produced, active = hit call of the paper (significant change in both replicates, either direction)
# Summary of the method: as §2
# [7] = tested on: Ruminococcus gnavus DSM 108212; assay: as above
# Summary of the method: as §2
# [8] = tested on: Escherichia coli IAI1; assay: fold change of Putrescine concentration vs plate DMSO controls (fold change (ratio)); higher = more amine produced, active = hit call of the paper (significant change in both replicates, either direction)
# Summary of the method: as §2
# [9] = tested on: Klebsiella aerogenes DSM 30053; assay: as above
# Summary of the method: as §2
# [10] = tested on: Escherichia coli IAI1; assay: fold change of Cadaverine concentration vs plate DMSO controls (fold change (ratio)); higher = more amine produced, active = hit call of the paper (significant change in both replicates, either direction)
# Summary of the method: as §2
# [11] = tested on: Klebsiella aerogenes DSM 30053; assay: as above
# Summary of the method: as §2
# [12] = tested on: Ruminococcus gnavus DSM 108212; assay: fold change of 2-Phenylethylamine concentration vs plate DMSO controls (fold change (ratio)); higher = more amine produced, active = hit call of the paper (significant change in both replicates, either direction)
# Summary of the method: as §2
SMILES,growth [1],growth [2],growth [3],growth [4],fold change of Histamine concentration [5],fold change of Tryptamine concentration [6],fold change of Tryptamine concentration [7],fold change of Putrescine concentration [8],fold change of Putrescine concentration [9],fold change of Cadaverine concentration [10],fold change of Cadaverine concentration [11],fold change of 2-Phenylethylamine concentration [12]
O=C(O)CCC(=O)c1ccc(-c2ccccc2)cc1 [Fenbufen] (20 µM),1.02,1.02,0.996,0.921,0.97 (inactive),0.991 (inactive),1.04 (inactive),1.04 (inactive),0.989 (inactive),0.969 (inactive),0.998 (inactive),1.06 (inactive)
CSc1ccc2c(c1)N(CCC1CCCCN1C)c1ccccc1S2 (stereo not given) [Thioridazine hydrochloride] (20 µM),1.15,1.03,1.01,1.25,0.936 (inactive),1.12 (inactive),0.808 (inactive),1.04 (inactive),0.948 (inactive),1.1 (inactive),1.02 (inactive),0.941 (inactive)
O=C1c2c(O)cccc2Cc2cccc(O)c21 [Anthralin] (20 µM),1.07,0.981,1.03,0.95,1.05 (inactive),1.1 (inactive),0.996 (inactive),1.02 (inactive),1.01 (inactive),0.992 (inactive),0.999 (inactive),0.91 (inactive)
CCN(CC)CCNC(=O)COc1ccc(OC)cc1 [Mefexamide hydrochloride] (20 µM),0.963,1.01,1.08,1.05,0.874 (inactive),1.07 (inactive),1.01 (inactive),1.02 (inactive),0.961 (inactive),1.05 (inactive),1.02 (inactive),0.977 (inactive)
C[C@@H](O[C@H]1OCCN(Cc2n[nH]c(=O)[nH]2)[C@H]1c1ccc(F)cc1)c1cc(C(F)(F)F)cc(C(F)(F)F)c1 [Aprepitant] (20 µM),1.21,0.988,1,1.2,1.02 (inactive),0.945 (inactive),0.742 (inactive),1.03 (inactive),1.01 (inactive),1.02 (inactive),0.993 (inactive),0.791 (inactive)
c1ccc2c(c1)CCCC2C1=NCCN1 (stereo not given) [Tetrahydrozoline hydrochloride] (20 µM),0.99,0.997,1.01,0.897,0.99 (inactive),1.01 (inactive),0.993 (inactive),1.04 (inactive),0.992 (inactive),0.966 (inactive),1 (inactive),1.01 (inactive)
Nc1nc2ccc(OC(F)(F)F)cc2s1 [Riluzole hydrochloride] (20 µM),0.972,0.95,1.06,0.998,1.08 (inactive),0.945 (inactive),0.96 (inactive),0.97 (inactive),0.988 (inactive),0.987 (inactive),0.983 (inactive),0.968 (inactive)
CCCCOCCOCCOCc1cc2c(cc1CCC)OCO2 (20 µM),1.07,1.02,1.03,1.09,0.98 (inactive),1.03 (inactive),1.04 (inactive),1 (inactive),1 (inactive),1.02 (inactive),1 (inactive),1.06 (inactive)
Nc1nc(/C(=C/CC(=O)O)C(=O)N[C@@H]2C(=O)N3C(C(=O)O)=CCS[C@H]23)cs1 [Ceftibuten] (20 µM),0.5,1.06,1.14,1.27,0.885 (inactive),1.02 (inactive),1.04 (inactive),0.79 (inactive),1.04 (inactive),0.942 (inactive),1.07 (inactive),1.06 (inactive)
CN(C)CCC[C@@]1(c2ccc(F)cc2)OCc2cc(C#N)ccc21 [Escitalopram oxalate] (20 µM),0.99,0.986,1.11,0.828,1.02 (inactive),0.971 (inactive),1.01 (inactive),1.01 (inactive),1.02 (inactive),0.993 (inactive),1.02 (inactive),0.965 (inactive)
COC(=O)C1=C(C)NC(C)=C(C(=O)O[C@H]2CCN(Cc3ccccc3)C2)[C@H]1c1cccc([N+](=O)[O-])c1 [Barnidipine Hydrochloride] (20 µM),0.993,1.08,0.991,1.06,1.01 (inactive),0.969 (inactive),0.992 (inactive),0.989 (inactive),0.999 (inactive),1.02 (inactive),1.01 (inactive),0.944 (inactive)
CCN(CC)CC#CCOC(=O)C(O)(c1ccccc1)C1CCCCC1 (stereo not given) [Oxybutynin chloride] (20 µM),1.01,0.971,1,0.917,1.01 (inactive),1.01 (inactive),0.977 (inactive),1.01 (inactive),1.02 (inactive),0.909 (inactive),1.01 (inactive),1.01 (inactive)
OC[C@@H](O)[C@@H](O)CO [Erythritol] (50 µM),0.882,1.12,0.977,1.02,1.05 (inactive),1 (inactive),0.974 (inactive),1.03 (inactive),0.995 (inactive),1.05 (inactive),0.993 (inactive),0.945 (inactive)
NC(=O)OCC(O)COc1ccc(Cl)cc1 (stereo not given) [Chlorphensin carbamate] (20 µM),1.02,1.02,0.951,1.2,0.969 (inactive),0.996 (inactive),0.995 (inactive),1 (inactive),0.913 (inactive),0.951 (inactive),1.02 (inactive),1.07 (inactive)
CC(=O)Nc1ccc(CC(=O)O)cc1 [Actarit] (20 µM),0.864,0.972,1.03,1.11,1.02 (inactive),1.03 (inactive),0.992 (inactive),1.35 (inactive),1 (inactive),0.96 (inactive),1.01 (inactive),0.944 (inactive)
"CC(C)(S)C(N)C(=O)O (racemic) [D,L-Penicillamine] (20 µM)",1.05,1.08,1.02,0.873,0.909 (inactive),0.993 (inactive),0.968 (inactive),0.99 (inactive),0.954 (inactive),1 (inactive),0.974 (inactive),0.956 (inactive)
O=C(O)CSCC(=O)NC1CCSC1=O (stereo not given) [Erdosteine] (20 µM),1.04,1.07,1.03,1.04,0.984 (inactive),0.962 (inactive),1.01 (inactive),0.971 (inactive),1 (inactive),0.993 (inactive),0.993 (inactive),0.988 (inactive)
CN1CCc2cccc3c2[C@H]1Cc1ccc(O)c(O)c1-3 [R(-) Apomorphine hydrochloride hemihydrate] (20 µM),1.05,1.03,1.05,1.17,1.02 (inactive),0.988 (inactive),0.997 (inactive),0.98 (inactive),0.978 (inactive),1.04 (inactive),0.992 (inactive),1.01 (inactive)
CN(C)CCCN1c2ccccc2Sc2ccc(Cl)cc21 [Chlorpromazine hydrochloride] (20 µM),0.986,1.21,1.03,1.29,0.88 (inactive),1.06 (inactive),0.908 (inactive),1.14 (inactive),0.959 (inactive),0.934 (inactive),1.01 (inactive),0.935 (inactive)
O=C(O)Cc1ccccc1Oc1ccc(Cl)cc1Cl [Fenclofenac] (20 µM),0.896,1.02,0.998,1,1.01 (inactive),0.984 (inactive),1.02 (inactive),1.02 (inactive),1.01 (inactive),0.999 (inactive),1.01 (inactive),1.07 (inactive)
Cc1ccsc1/C=C/C1=NCCCN1C [Morantel tartrate] (20 µM),1.2,1.07,1.08,1.08,0.92 (inactive),0.936 (inactive),0.918 (inactive),1.01 (inactive),1 (inactive),1.03 (inactive),1.01 (inactive),0.957 (inactive)
CCCC(=O)OCOC(=O)C1=C(C)NC(C)=C(C(=O)OC)C1c1cccc(Cl)c1Cl (stereo not given) [Clevidipine] (20 µM),0.828,1.03,1.01,1.22,1.01 (inactive),0.829 (inactive),0.902 (inactive),1.04 (inactive),1.01 (inactive),0.985 (inactive),0.998 (inactive),0.928 (inactive)
CC(CN(C)C)C(C)(O)Cc1ccc(Cl)cc1 (stereo not given) [Clobutinol hydrochloride] (20 µM),0.926,1.01,1.02,1.26,1.03 (inactive),1.02 (inactive),0.975 (inactive),0.975 (inactive),0.997 (inactive),0.965 (inactive),0.988 (inactive),0.988 (inactive)
CC(=O)c1ccc2c(c1)N(CCCN(C)C)c1ccccc1S2 [Acetopromazine maleate salt] (20 µM),0.96,1,0.976,0.878,1.03 (inactive),1.01 (inactive),1.01 (inactive),1 (inactive),1.01 (inactive),1.03 (inactive),0.983 (inactive),1.03 (inactive)
CC(=O)S[C@@H]1CC2=CC(=O)CC[C@]2(C)[C@H]2CC[C@@]3(C)[C@@H](CC[C@@]34CCC(=O)O4)[C@H]12 [Spironolactone] (20 µM),1.1,0.915,0.916,0.833,1 (inactive),1.03 (inactive),1.06 (inactive),1.02 (inactive),1.01 (inactive),1.02 (inactive),1 (inactive),1.01 (inactive)
